Test [1] relates to NCBI gene 100848466. Description: NVS_NR_bPR: NovaScreen (NVS) Nuclear Receptor Binding Assay for bovine Progextron Receptor (PR) (AID 2283343).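 For AC50: actives lower bound radioligand signal below DMSO meaning displacement of the label.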 An outline of the steps:
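Steps: bovine uterine membranes were dosed with chemical alongside radioligand, incubated 18 hours, then radiodetected by scintillation counting. Initial testing used 25 uM in duplicate; confirmed actives were rerun as concentration series.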

The target in test [2] is human Constitutive Androstane Receptor (CAR), NR1I3 (gene 9970) (UniProt Q14994). Description: NVS_NR_hCAR_Antagonist: NovaScreen (NVS) Nuclear Receptor Binding Assay for human Constitutive Androstane Receptor Antagonism (CAR) (AID 2283344). An outline of the steps:
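Single 25 uM duplicate primary screen, with concentration-series follow-up on actives. Cell-free binding format run in antagonist mode, TR-FRET signal taken 1 h post-dose; activity is signal loss relative to DMSO.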

Test [3] addresses chimpanzee Androgen Receptor (AR), AR (gene 747460) (UniProt O97775). The experiment in a line: NVS_NR_cAR: NovaScreen (NVS) Nuclear Receptor Binding Assay for chimpanzee Androgen Receptor (AR) (AID 2283346).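 Note: radioligand displacement from AR measured by scintillation counting in a cell-free assay.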 In short, it runs like this:
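Cell-free radioligand displacement using receptor protein extracted from Sf9/Sf21 cells; bound radioligand measured by scintillation counting 72 hours after chemical dosing. Loss of signal versus DMSO baseline indicates binding; primary screen single-concentration in duplicate at 25 uM, actives followed in concentration series.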

Test [4] addresses Bile acid receptor (Homo sapiens) (UniProt Q96RI1). Description: NVS_NR_hFXR_Antagonist: NovaScreen (NVS) Nuclear Receptor Binding Assay for human Farnesoid X Receptor Antagonism (FXR) (AID 2283350). An outline of the steps: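 Antagonist-format time-resolved FRET binding assay with extracted human receptor protein, read 1 hour after compound addition. Compounds first screened at 25 uM in duplicate, then actives tested in concentration series, with loss of signal relative to DMSO.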

Test [5] has as its target Estrogen receptor beta (Homo sapiens) (UniProt Q92731). Description: OT_ER_ERbERb_0480: Odyssey Thera (OT) 8-hour HEK293T Protein-Complementation Assay for Estrogen Receptor-beta/-beta Homodimer (AID 2283357).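 Note: active means signal gain over DMSO baseline.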 In short, it runs like this: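 Fluorescence gain from complemented reporter fragments on ER-beta LBD homodimer in HEK293T was quantified against DMSO controls after 8 h treatment, fixation in 4% formaldehyde and Draq5 staining.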

The target of test [6] is Retinoic acid receptor alpha (Homo sapiens) (UniProt P10276). Description: NVS_NR_hRAR_Antagonist: NovaScreen (NVS) Nuclear Receptor Binding Assay for human Retinoic Acid Alpha Receptor Antagonism (RAR) (AID 2283358). In short, it runs like this: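 Chemicals were first tested in duplicate at 25 uM, then actives in concentration series, in a cell-free TR-FRET antagonist binding format. Measurements were taken 2 hours after dosing and loss of signal was evaluated against DMSO controls.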
Retinoic acid receptor alpha (Homo sapiens), sequence (P10276 whole entry, looked up): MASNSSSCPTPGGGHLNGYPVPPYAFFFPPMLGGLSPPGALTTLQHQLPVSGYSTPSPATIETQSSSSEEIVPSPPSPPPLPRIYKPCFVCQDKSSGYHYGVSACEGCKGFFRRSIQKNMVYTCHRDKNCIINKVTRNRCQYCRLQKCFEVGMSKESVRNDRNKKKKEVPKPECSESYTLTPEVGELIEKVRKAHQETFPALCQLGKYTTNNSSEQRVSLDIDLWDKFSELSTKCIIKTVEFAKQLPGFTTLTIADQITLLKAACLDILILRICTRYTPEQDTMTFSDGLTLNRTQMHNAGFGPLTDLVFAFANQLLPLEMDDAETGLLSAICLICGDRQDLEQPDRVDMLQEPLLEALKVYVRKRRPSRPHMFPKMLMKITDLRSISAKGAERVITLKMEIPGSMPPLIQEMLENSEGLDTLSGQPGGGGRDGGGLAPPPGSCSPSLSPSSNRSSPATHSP

In test [7] the target is Bile acid receptor (Homo sapiens) (UniProt Q96RI1). Description: NVS_NR_hFXR_Agonist: NovaScreen (NVS) Nuclear Receptor Binding Assay for human Farnesoid X Receptor Agonism (FXR) (AID 2283347). An outline of the steps:
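Agonist-mode FXR assay read by time-resolved FRET 1 h after compound addition, using isolated human receptor protein without cells. Duplicate 25 uM single-point primary screen, concentration series for confirmed actives; DMSO as baseline.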

Test [8] has as its target rat Mineralocorticoid Receptor (MR), Nr3c2 (gene 25672) (UniProt P22199). The experiment in a line: NVS_NR_rMR: NovaScreen (NVS) Nuclear Receptor Binding Assay for rat Mineralocorticoid Receptor (MR) (AID 2283355). An outline of the steps:
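Single-concentration duplicate screen (25 uM) of radioligand binding in adrenalectomized rat brain supernatant; scintillation detection 24 h after dosing. Positive and negative controls ran on each plate, and confirmed actives went to concentration-response.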

Test [9] concerns the target bovine Estrogen Receptor (ER), ESR1 (gene 407238) (UniProt P49884). Description: NVS_NR_bER: NovaScreen (NVS) Nuclear Receptor Binding Assay for bovine Estrogen Receptor (ER) (AID 2283345).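 Note: actives lower the bound radioligand count which means they displace the ER ligand.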 In short, it runs like this:
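Bovine uterine membranes; tritiated or iodinated radioligand; competitive displacement; 18 h; scintillation read; DMSO negative control; 25 uM duplicates, then concentration series for actives.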

In test [10] the target is Estrogen receptor (Homo sapiens) (UniProt P03372). The experiment in a line: NVS_NR_hER: NovaScreen (NVS) Nuclear Receptor Binding Assay for human Estrogen Receptor (ER) (AID 2283348). An outline of the steps:
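Radiodetection of ligand displacement in a lysate-based, cell-free format using MCF7 extracts, read at 18 hours. Duplicate 25 uM primary testing, then concentration series for actives.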

Test [11] concerns the target rat Gamma-Aminobutyric Acid Type A Receptor BDZ, alpha 6 site (GABARa6), Gabra6 (gene 29708) (UniProt P30191). The experiment in a line: NVS_LGIC_rGABARa6: NovaScreen (NVS) Ligand-Gated Ion Channel Assay for rat Gamma-Aminobutyric Acid Type A Receptor BDZ, alpha 6 site (GABARa6) (AID 2283339). In short, it runs like this:
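Actives from a 25 uM duplicate screen were retested in concentration series (max 50 uM). Specific radioligand displacement from rat cerebellar membranes was counted by filter-based scintillation at 1 h; DMSO served as baseline.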

Test [12] has as its target Estrogen receptor (Homo sapiens) (UniProt P03372). The experiment in a line: OT_ER_ERaERa_1440: Odyssey Thera (OT) 24-hour HEK293T Protein-Complementation Assay for Estrogen Receptor-alpha/-alpha Homodimer (AID 2283349).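 Note: hits raise fluorescence above DMSO for agonists and antagonists alike.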 An outline of the steps:
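Stably transfected HEK293T; ERα LBD homodimer PCA. 24 h dosing, fluorescence intensity read, gain-of-signal vs DMSO.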

Test [13] shares this target. The experiment in a line: OT_ER_ERaERa_0480: Odyssey Thera (OT) 8-hour HEK293T Protein-Complementation Assay for Estrogen Receptor-alpha/-alpha Homodimer (AID 2283351).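 Note: rise in fluorescence from reassembled reporter fragments on ERα LBD homodimer in nucleus or whole cell.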 In short, it runs like this:
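Measures ERα LBD (aa 310-547) homodimer complementation in stably transfected HEK293T at 8 h post-dose, with fluorescence intensity quantified on a laser scanning cytometer relative to DMSO controls.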

The target of test [14] is T1, Estrogen receptor (Homo sapiens) + Estrogen receptor beta (Homo sapiens) (UniProt P03372+Q92731). Description: OT_ER_ERaERb_1440: Odyssey Thera (OT) 24-hour HEK293T Protein-Complementation Assay for Estrogen Receptor-alpha/-beta Homodimer (AID 2283356).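 Note: heteromer of ER alpha and ER beta binding domains; hits raise reporter fluorescence and both agonists and antagonists give an increase.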 An outline of the steps:
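Fragment complementation between ER alpha (310-547) and ER beta (263-489) ligand-binding domains in HEK293T cells; signal read 24 h post-dosing by laser scanning cytometer. Gain of fluorescence relative to DMSO fitted.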

Test [15] deals with rat Glutamate, MK-801 Agonist Site (GluNMDA_MK801), Grin1 (gene 24408) (UniProt P35439). Description: NVS_LGIC_rGluNMDA_MK801_Agonist: NovaScreen (NVS) Ligand-Gated Ion Channel Assay for rat Glutamate, MK-801 Agonist Site (GluNMDA_MK801) (AID 2283340). An outline of the steps: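 Rat forebrain membrane preparation; MK-801-site radioligand binding read by filtration and scintillation after 1.5 h. Single-point 25 uM duplicate screen, followed by singleton concentration series to 50 uM max; DMSO baseline.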

Test [16] deals with rat Glycine Receptor, Strychnine-sensitive (GlyRStrySens), Glra1 (gene 25674) (UniProt P07727). Description: NVS_LGIC_rGlyRStrySens: NovaScreen (NVS) Ligand-Gated Ion Channel Assay for rat Glycine Receptor, Strychnine-sensitive (GlyRStrySens) (AID 2283341). An outline of the steps:
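Radioligand displacement on rat spinal cord membranes, 1 hr, filter scintillation read-out. Single-concentration duplicate screen at 25 uM; chemicals meeting threshold (e.g., 30% inhibition) rerun in concentration-response up to 50 uM. Loss of binding fitted versus DMSO.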

In test [17] the target is T1, Estrogen receptor (Homo sapiens) + Estrogen receptor beta (Homo sapiens). The experiment in a line: OT_ER_ERaERb_0480: Odyssey Thera (OT) 8-hour HEK293T Protein-Complementation Assay for Estrogen Receptor-alpha/-beta Heterodimer (AID 2283352). In short, it runs like this: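 Fluorescence increase from reconstituted reporter fragments, quantified by laser scanning cytometer, reflects ER-alpha/ER-beta heterodimer formation in human HEK293T cells. Exposure 8 h; positive-direction fitting against DMSO vehicle.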

Test [18] has as its target Androgen Receptor/SRC-1 Co-activator, AR (gene 367) (UniProt P10275). Description: OT_AR_ARSRC1_0960: Odyssey Thera (OT) 16-hour HEK293T Protein-Complementation Assay for Androgen Receptor/SRC-1 Co-activator (AID 2283353).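 Note: actives raise the signal above DMSO so potency reflects increased AR and SRC-1 complex.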 An outline of the steps:
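Sixteen-hour cell assay: Venus halves fused to AR and SRC-1 in HEK293T report binding. Images at 488/635 nm give an N/C ratio in the 488 nm channel over ≥400 cells, analysed as signal increase over DMSO.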

The target is the same in test [19]. The experiment in a line: OT_AR_ARSRC1_0480: Odyssey Thera (OT) 8-hour HEK293T Protein-Complementation Assay for Androgen Receptor/SRC-1 Co-activator (AID 2283354).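 Note: hits raise the complementation signal above DMSO so AC50 marks enhancers.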 In short, it runs like this:
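After 8 h dosing, stably expressing HEK293T cells with split-Venus AR/SRC-1 fusions were imaged (488, 635nm). The 488nm N/C ratio per image gave the endpoint, analysed in the positive direction against DMSO.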

Several values for one entry are separate records, joined by “and”; a condition that tells them apart may be missing. Equal values may be shown once. Results filed as inconclusive are left out. The source holds several records for some structures; these can differ, active in one and inactive in another. Activity calls are given as the source filed them. Rule for the calls: active = hit-call score of the fitted dose curve at least 0.9, where 1 is the maximum; inconclusive = response in the unintended direction; inactive = score below 0.9.

One may read the AC50 as the concentration giving half of the maximal activity seen.

bovine Estrogen Receptor (ER), ESR1 (gene 407238), sequence (P49884 whole entry, looked up): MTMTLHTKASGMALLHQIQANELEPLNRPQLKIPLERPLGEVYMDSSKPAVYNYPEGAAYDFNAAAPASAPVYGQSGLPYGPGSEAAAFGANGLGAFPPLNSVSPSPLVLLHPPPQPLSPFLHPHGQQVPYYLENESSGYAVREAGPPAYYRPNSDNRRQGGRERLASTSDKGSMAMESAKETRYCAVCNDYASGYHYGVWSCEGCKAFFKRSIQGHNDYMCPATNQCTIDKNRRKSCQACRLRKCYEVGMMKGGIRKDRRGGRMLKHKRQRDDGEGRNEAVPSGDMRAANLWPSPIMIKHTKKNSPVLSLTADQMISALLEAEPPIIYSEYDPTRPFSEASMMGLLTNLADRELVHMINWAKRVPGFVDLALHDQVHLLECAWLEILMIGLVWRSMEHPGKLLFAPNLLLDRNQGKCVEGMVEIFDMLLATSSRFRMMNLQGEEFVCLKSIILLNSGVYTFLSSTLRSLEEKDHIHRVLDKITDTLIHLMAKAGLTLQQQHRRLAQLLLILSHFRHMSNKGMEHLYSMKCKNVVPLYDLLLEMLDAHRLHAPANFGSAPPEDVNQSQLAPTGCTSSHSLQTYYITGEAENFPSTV
chimpanzee Androgen Receptor (AR), AR (gene 747460), sequence (O97775 whole entry, looked up): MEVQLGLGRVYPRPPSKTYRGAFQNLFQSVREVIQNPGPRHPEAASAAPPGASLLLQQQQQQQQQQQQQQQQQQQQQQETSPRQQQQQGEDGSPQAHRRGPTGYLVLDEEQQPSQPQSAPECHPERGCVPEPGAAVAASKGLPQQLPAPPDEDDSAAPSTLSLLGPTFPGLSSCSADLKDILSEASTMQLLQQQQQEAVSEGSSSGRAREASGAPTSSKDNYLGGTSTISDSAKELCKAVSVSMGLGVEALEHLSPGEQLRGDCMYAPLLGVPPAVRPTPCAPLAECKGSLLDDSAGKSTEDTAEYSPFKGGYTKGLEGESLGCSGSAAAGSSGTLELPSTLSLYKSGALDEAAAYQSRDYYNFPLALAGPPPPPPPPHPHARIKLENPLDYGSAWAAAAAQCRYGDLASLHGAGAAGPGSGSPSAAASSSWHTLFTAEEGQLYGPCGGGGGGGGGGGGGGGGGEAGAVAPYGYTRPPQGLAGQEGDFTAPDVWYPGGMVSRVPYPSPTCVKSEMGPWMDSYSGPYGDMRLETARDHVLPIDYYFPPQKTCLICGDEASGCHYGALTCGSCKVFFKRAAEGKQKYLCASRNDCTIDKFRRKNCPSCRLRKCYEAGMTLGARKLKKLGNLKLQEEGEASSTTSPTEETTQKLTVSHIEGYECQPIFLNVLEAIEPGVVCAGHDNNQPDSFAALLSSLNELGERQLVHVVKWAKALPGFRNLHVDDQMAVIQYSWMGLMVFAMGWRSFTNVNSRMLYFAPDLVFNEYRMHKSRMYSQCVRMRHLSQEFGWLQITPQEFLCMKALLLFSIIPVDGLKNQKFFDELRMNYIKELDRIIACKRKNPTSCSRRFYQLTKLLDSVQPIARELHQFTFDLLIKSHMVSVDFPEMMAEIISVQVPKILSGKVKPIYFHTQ
human Constitutive Androstane Receptor (CAR), NR1I3 (gene 9970), sequence (Q14994 whole entry, looked up): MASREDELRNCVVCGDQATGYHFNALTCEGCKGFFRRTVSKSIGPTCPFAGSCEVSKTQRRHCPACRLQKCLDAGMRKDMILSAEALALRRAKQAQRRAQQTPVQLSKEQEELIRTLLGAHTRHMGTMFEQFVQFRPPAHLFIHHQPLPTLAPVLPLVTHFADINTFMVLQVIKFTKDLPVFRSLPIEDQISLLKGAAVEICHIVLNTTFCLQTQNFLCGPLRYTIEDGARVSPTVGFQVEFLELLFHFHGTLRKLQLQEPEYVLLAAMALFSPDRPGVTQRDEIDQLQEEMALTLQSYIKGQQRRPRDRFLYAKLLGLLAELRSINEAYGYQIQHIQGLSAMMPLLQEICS
T1 sequence (P03372 whole entry, looked up, the tested form may be a part): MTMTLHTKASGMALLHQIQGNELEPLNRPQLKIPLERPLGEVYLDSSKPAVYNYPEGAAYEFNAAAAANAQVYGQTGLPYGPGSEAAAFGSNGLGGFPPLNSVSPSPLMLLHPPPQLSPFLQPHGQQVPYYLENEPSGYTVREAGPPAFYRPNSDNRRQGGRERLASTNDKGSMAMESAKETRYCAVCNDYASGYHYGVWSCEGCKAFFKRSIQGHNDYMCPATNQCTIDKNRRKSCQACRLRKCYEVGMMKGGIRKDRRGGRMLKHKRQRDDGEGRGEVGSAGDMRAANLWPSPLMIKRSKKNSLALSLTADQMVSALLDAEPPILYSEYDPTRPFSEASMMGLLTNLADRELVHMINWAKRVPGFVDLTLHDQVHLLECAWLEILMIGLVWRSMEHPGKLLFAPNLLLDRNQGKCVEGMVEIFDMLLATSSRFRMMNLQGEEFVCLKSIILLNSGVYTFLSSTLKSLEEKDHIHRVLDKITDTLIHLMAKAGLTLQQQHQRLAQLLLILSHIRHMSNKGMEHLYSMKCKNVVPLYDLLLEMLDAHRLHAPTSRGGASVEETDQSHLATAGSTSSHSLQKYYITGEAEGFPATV
T1 sequence (Q92731 whole entry, looked up, the tested form may be a part): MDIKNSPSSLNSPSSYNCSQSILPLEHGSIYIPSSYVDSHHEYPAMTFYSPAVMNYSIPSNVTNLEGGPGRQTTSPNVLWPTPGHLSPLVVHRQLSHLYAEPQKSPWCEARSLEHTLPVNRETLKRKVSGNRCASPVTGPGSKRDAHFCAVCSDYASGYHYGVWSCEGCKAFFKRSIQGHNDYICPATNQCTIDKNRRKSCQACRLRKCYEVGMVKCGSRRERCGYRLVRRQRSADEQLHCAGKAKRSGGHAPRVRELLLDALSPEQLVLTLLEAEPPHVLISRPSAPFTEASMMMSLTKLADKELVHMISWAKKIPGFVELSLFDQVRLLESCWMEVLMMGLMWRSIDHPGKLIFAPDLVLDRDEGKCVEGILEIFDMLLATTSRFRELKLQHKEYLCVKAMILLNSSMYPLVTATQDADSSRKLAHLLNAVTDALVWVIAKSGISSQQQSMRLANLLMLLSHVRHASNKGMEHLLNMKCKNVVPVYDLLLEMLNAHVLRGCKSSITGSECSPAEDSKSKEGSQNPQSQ
Estrogen receptor (Homo sapiens), sequence (P03372 whole entry, looked up, the tested form may be a part): as the sequence (P03372 whole entry, looked up, the tested form may be a part) above
Bile acid receptor (Homo sapiens), sequence (Q96RI1 whole entry, looked up): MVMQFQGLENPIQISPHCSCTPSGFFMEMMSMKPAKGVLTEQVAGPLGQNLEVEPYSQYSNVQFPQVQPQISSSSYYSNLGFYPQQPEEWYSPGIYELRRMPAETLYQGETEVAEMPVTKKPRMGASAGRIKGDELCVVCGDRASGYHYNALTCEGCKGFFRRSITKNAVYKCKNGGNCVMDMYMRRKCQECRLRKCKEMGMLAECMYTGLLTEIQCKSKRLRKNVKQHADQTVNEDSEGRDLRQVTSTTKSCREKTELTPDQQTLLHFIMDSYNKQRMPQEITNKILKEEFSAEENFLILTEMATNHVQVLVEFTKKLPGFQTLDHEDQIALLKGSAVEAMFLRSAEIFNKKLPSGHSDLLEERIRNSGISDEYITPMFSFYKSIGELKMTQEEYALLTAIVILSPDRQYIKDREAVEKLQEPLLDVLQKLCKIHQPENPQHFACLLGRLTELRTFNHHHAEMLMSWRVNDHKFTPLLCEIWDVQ
rat Gamma-Aminobutyric Acid Type A Receptor BDZ, alpha 6 site (GABARa6), Gabra6 (gene 29708), sequence (P30191 whole entry, looked up): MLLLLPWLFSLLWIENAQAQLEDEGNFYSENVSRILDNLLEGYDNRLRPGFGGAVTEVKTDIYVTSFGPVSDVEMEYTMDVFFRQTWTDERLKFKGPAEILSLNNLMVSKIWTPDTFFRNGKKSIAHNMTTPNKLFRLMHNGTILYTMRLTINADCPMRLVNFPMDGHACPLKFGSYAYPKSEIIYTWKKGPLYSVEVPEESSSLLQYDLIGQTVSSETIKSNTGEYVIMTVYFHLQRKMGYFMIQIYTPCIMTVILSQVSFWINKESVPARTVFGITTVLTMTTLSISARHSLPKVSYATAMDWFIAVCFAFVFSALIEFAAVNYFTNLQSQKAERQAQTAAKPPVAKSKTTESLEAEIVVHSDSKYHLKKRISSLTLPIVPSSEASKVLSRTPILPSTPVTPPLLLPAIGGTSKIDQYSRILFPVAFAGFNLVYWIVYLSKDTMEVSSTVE

On to `CCCN(CCOc1c(Cl)cc(Cl)cc1Cl)C(=O)n1ccnc1`, for which the AC50 in test [1] is 5.4 µM (active); in [2], 32 µM (active); in [3], 19.7 µM (active). Further, the call in [4], in test [5] and in test [6] was inactive.

As for `Oc1cc(Cl)ccc1Oc1ccc(Cl)cc1Cl`, the molecule was classed as inactive in [1], in [7], in test [8] and in test [5]. Further, the AC50 in [3] is 12.4 µM (active) and 15.3 µM (active) and 12.2 µM (active).

Consider `CCOc1nc(NC)nc(NC(=O)NS(=O)(=O)c2ccccc2C(=O)OC)n1`, for which the result in test [2], in [9], in [10] and in [4] was inactive.

Regarding `O=C(Nc1ccccc1)Nc1cnns1`, the AC50 in [11] is 3.68 µM (active). Further, the result in [12], in test [13], in test [14] and in test [5] was inactive.

`O=S(=O)(O)C(F)(F)C(F)(F)C(F)(F)C(F)(F)C(F)(F)C(F)(F)C(F)(F)C(F)(F)F`: the concentration at half-maximal activity (AC50) was 25 µM (active) [middle of 5 runs] in test [1] and 5.81 µM (active) in [3].

`CC[C@H](C)[C@H]1O[C@]2(C=C[C@@H]1C)C[C@@H]1C[C@@H](C/C=C(\C)[C@@H](O[C@H]3C[C@H](OC)[C@@H](O[C@H]4C[C@H](OC)[C@@H](O)[C@H](C)O4)[C@H](C)O3)[C@@H](C)/C=C/C=C3\CO[C@@H]4[C@H](O)C(C)=C[C@@H](C(=O)O1)[C@]34O)O2` (tested in a mixture with another compound): the molecule was classed as inactive in test [15], in [9], in test [12] and in test [13]. In addition, the concentration at half-maximal activity (AC50) in [16] is 0.494 µM (active); in test [1], 6.14 µM (active); in [2], 10.1 µM (active); in test [3], 5.41 µM (active); in [6], 12.2 µM (active).

Take `CC(C)(C)C(O)/C(=C\c1ccc(Cl)cc1Cl)n1cncn1` (stereo unspecified): the molecule was classed as inactive in test [1], in test [9], in test [12], in test [13], in test [14] and in test [5]. In addition, the concentration at half-maximal activity (AC50) in [3] was 1.51 µM (active).

For `N#Cc1c(Cl)c(Cl)c(Cl)c(C#N)c1Cl`, the call in test [1], in test [2], in test [9], in [3], in [12] and in test [4] was inactive. Moreover, the molecule was called inactive in test [13], in test [14] and in [5].

`CC(C)OC(=O)Nc1cccc(Cl)c1`: the result in [11], in test [12], in [13], in [17] and in [14] was inactive.

Turning to `CNC(=O)CSP(=S)(OC)OC`, the molecule was called inactive in test [1], in test [12], in [13], in test [8], in test [14] and in [5].

As to `Oc1ccc(Cl)cc1Cc1ccccc1`, the concentration at half-maximal activity (AC50) is 12.9 µM (active) [middle of 6 runs] in [1]; 9.68 µM (active) and 25.2 µM (active) and 25 µM (active) in [2]; 15.3 µM (active) and 15.7 µM (active) and 19.7 µM (active) in test [3]; 50.5 µM (active) in [18]; 63.2 µM (active) in test [19]; 12 µM (active) in test [5]. The call in [2] and in [6] was inactive.
